Assay [1] is described as follows: Her2 expression decrease, cell viability multiplex – SKBR3 breast tumor cells, AlphaScreen, ATP viability, primary screen (AID 461;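 active = Her2 level under about 52% in both replicate screens, with viability over 70% of control, limit read from the data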;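 for Her2 level: lower value means less Her2 protein in the cells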;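 for viability: percent of carrier control wells set as 100% viability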). The following applies: SKBR3 Her2 protein level, 18-24 h, measured here: SKBR3 viability, ATP luminescence, at 10 µM. In general terms: Bead proximity is the source of the signal in Alpha formats.
Assay [2] addresses Receptor tyrosine-protein kinase erbB-2 (Homo sapiens) (UniProt P04626). Described as above. The following applies: 18-24 h, at 10 µM, stronger effect = lower value.
The nature of assay [3]: reduced viability of SK-BR-3 breast cancer cells – cell-based, 24 h, human, pilot screen (AID 572;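 active = viability at or below 10% of carrier control in both of two separate runs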;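 note: compound exposure lasted between 18 and 24 h rather than exactly 24 h; 100% = carrier-treated control wells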). The following applies: SK-BR-3 viability, CellTiter-Glo luminescence, at 10 µM, stronger effect = lower value.
Assay [4] is described as follows: HUVEC growth inhibition – cell-based, human, primary screen (AID 575;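 active = viability at or below 30% in both replicate assays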;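 note: 100% = median of untreated cell wells with 0.1% DMSO on each plate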). Conditions: HUVEC proliferation, CellTiter-Glo luminescence, 72 h; at 10 µM; stronger effect = lower value. On the technique in general: ATP-based viability assays read luminescence as a measure of living cells.
Assay [5] is described as follows: H69AR cell proliferation blockers – human, duplicate replicates, primary screen (AID 580;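 active = viability at or under a set limit in both replicates, limit being median viability minus 3 SD, cut at about 48% in these data, passing the limit was not always enough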;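 note: 100% = mean luminescence of untreated wells and 0% = no signal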). The following applies: H69AR lung tumor cells viability, ATP luminescence, 72 h; at 10 µM; stronger effect = lower value.
The nature of assay [6]: yeast transport mutant growth inhibition pilot in 384-well plates, post-Golgi transport modulator project (AID 636; in the data active = inhibition above about 31%). The following applies: absorbance 615 nm, about 18 h, stronger effect = higher value.
Assay [7] in a line: growth suppression of yeast trafficking mutant, preliminary HTS, modulators of trafficking downstream of Golgi apparatus project, 1536-format plate, OD 615 nm (AID 637; in the data active = inhibition above about 30%). The following applies: yeast transport mutant growth, absorbance 615 nm, 18 h; stronger effect = higher value.
A short description of assay [8]: S. cerevisiae growth inhibition in permissive medium (OD615), pilot counter-assay for S. cerevisiae lifespan shortening project, permissive growth control (AID 705;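 active = growth inhibition above 25% in both replicates, a cutoff set 3 SD above the mean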). Conditions: OD615, 24 h, at 10 µM, stronger effect = higher value.
Assay [9] is described as follows: S. cerevisiae growth inhibition in restrictive medium, OD615, pilot screen, restrictive growth control, yeast lifespan reduction project (AID 706;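 active = growth inhibition above a set limit, 3 SD over mean compound inhibition, in both replicates, cut at about 43% in these data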;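 note: modified DeaD lifespan yeast strain shifted to restrictive glucose medium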). The following applies: OD615, 48 h, at 10 µM, stronger effect = higher value.
A short description of assay [10]: doxorubicin toxicity protection in MRP-1 cells – H69AR cells, CellTiter-Glo, duplicate, MRP-1 activator project, pilot screen (AID 807;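 active = viability increase at or above a cutoff of the median across tested compounds plus 3 SD, cut at about 8.5% in these data, passing the limit was not always enough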;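 note: compound pretreatment 18-22 h then 72 h combined with doxorubicin; 0% = doxorubicin alone and 100% = vehicle without doxorubicin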). Conditions: H69AR viability with doxorubicin, CellTiter-Glo luminescence; at 10 µM; stronger effect = higher value.
Assay [11] can be described thus: viability of HCT116 without oncogenic beta-catenin – human colon tumor cells, pilot screen (AID 823;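 active = cell viability at or below a set limit in both duplicate runs, the limit being the all-compound median minus 4 SD, cut at about 23% in these data, passing the limit was not always enough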;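 note: 0% = wells killed by 20 µM Hyamine and 100% = untreated DMSO cell wells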). Conditions: HCT116 beta-catenin knockout viability, CellTiter-Glo, 60 h; at 10 µM; stronger effect = lower value.
A short description of assay [12]: viability of PTEN-null HCT116 cells – cell-based, HCT116 clonal line, CellTiter-Glo, pilot screen (AID 824;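 active = viability at or below 27.92% in each of two runs, the all-compound median minus 4 SD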;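 note: 0% = 20 µM Hyamine control and 100% = vehicle cell control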). Conditions: HCT116 PTEN-deleted viability, 60 h, at 10 µM, stronger effect = lower value.
A short description of assay [13]: RAM pathway blockade in budding yeast – dse1pr::URA3 reporter, 5-FOA selection, pilot screen (AID 869).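 Note: 0% = DMSO wells with no growth and 100% = 10 µM 1-NA-PP1 with full growth; RAM network block rescues cells from 5-FOA so hits raise OD615 growth.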 Conditions: S. cerevisiae dse1pr::URA3 5-FOA growth, OD615, 2 d; at 10 µM; stronger effect = higher value; strain carries analog-sensitive mutant Cbk1 kinase.
Assay [14] in a line: RAM signaling pathway blockade in yeast – S. cerevisiae, Pdr1DBD-CYC8 efflux-inhibited sensitized strain, primary screen (AID 1298;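 active = RAM network inhibition above 8.4% in each of two replicates, 3 SD over the compound average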;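 note: 0% = DMSO untreated cells without growth and 100% = 10 µM 1-NA-PP1 full growth; higher means more yeast growth rescued from 5-FOA killing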). Conditions: S. cerevisiae cbk1-as DSE1-URA3 strain, 5-FOA growth OD615, 2 d; at 50 µM; stronger effect = higher value.
Assay [15] in a line: MRP1 drug-resistance reversers in H69AR cells – cell-based, doxorubicin co-treatment, pilot screen (AID 601;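 active = viability loss from added drug above about 55%, and viability with drug at most 40%, in both replicates, limit read from the data, passing the limit was not always enough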). The following applies: CellTiter-Glo, 72 h, at 10 µM; for differential viability (reversal): stronger effect = higher value.
The mark [16] stands for this setting: H69AR cells + 2 uM doxorubicin, measured here: viability with 2 uM doxorubicin, stronger effect = lower value.
[17] abbreviates: H69AR cells, compound alone cytotoxicity.

Inconclusive results are not listed. Activity calls are given as the source filed them.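 Rule for the calls, unless noted: active = inhibition over a set limit, the all-compound mean plus 3 SD, in both replicate runs; inconclusive = over that limit in just one replicate run; inactive = at or under that limit in both runs.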

Chain of Receptor tyrosine-protein kinase erbB-2 (Homo sapiens) (P04626 whole entry, looked up): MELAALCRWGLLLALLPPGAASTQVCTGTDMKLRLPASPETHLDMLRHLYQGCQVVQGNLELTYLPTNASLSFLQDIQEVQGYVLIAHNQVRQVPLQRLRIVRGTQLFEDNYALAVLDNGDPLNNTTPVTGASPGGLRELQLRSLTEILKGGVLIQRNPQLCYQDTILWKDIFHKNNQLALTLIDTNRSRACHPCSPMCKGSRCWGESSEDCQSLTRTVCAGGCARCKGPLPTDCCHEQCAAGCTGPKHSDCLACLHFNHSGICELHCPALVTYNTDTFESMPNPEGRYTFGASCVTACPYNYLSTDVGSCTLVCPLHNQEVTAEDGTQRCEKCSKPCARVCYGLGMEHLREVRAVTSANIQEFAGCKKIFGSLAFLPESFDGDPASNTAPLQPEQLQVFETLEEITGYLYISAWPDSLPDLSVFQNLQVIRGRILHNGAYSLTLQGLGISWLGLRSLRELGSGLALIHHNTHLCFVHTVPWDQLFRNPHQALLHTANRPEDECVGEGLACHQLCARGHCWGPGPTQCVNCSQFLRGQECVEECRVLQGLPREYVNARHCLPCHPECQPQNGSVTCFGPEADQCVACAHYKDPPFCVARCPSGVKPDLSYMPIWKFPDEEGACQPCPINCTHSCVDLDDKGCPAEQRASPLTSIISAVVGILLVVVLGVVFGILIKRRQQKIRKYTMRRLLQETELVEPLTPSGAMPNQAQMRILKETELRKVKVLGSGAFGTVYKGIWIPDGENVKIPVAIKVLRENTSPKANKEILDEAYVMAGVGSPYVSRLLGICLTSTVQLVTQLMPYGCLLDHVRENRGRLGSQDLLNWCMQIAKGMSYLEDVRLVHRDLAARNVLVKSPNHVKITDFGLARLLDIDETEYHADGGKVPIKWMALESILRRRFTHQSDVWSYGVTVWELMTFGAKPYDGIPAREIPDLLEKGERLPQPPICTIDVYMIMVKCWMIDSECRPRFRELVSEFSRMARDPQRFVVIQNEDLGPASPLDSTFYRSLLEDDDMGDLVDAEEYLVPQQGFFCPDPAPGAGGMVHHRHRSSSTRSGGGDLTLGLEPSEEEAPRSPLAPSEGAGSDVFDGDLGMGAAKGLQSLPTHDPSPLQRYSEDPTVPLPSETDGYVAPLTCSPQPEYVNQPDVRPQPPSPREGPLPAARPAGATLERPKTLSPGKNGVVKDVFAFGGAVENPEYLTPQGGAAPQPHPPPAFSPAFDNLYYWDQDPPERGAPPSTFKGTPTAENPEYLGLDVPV

A word on the viability: it is a read-out of living cells in per cent, often relative to untreated cells. What is called inhibition is the relative decrease from the control value, in per cent. Take `Cc1ccc2oc(=O)c3cnn(CC(=O)N4CCCCC4C)c3c2c1` (stereo unspecified): the viability was 91.5% in [1]; 91.5% (inactive) in assay [3]; 103% (inactive) in [4]; 89.2% (inactive) in [5]; 84.1% (inactive) in assay [11]; 87.1% (inactive) in assay [12]. In addition, the Her2 level in assay [2] was 108% (inactive). Moreover, the inhibition in assay [6] was -0.27% (inactive); in assay [7], 2.62% (inactive); in assay [13] it was 3.4% (inactive). The growth inhibition in assay [8] is -9.82% (inactive); in assay [9], -6.86% (inactive). In addition, the viability increase in [10] is -3.34% (inactive). The RAM network inhibition in [14] is 0.87% (inactive).

On to `COc1cccc(-c2nc(CS(=O)(=O)CC(=O)Nc3cc(C)ccc3C)c(C)o2)c1`, for which the viability in assay [1] is 76%; in [3] it was 76% (inactive); in assay [4] it was 70.7% (inactive); in assay [15] (setting [16]) it was 50.8%; in assay [15] (setting [17]) it was 66.1%; in assay [11], 98.4% (inactive). Besides, the viability in assay [12] was 91.4% (inactive). In assay [2], the Her2 level was 86.5% (inactive). For the same compound, the differential viability (reversal) in assay [15] (H69AR cells + 2 uM doxorubicin) is 15.3% (inactive). Also, the inhibition in [6] was -1.73% (inactive); in [7], -4.1% (inactive); in assay [13], 3.55% (inactive). For the same compound, the figures for the growth inhibition in assay [8] and in [9] were -3.37% (inactive) and -3.22% (inactive), respectively. For the same compound, the viability increase in [10] is -1.75% (inactive). Besides, in assay [14], the RAM network inhibition was 0.99% (inactive).

With `CC1CC(C)CN(Cc2nc3c(c(=O)n(C)c(=O)n3C)n2Cc2ccccc2Cl)C1` (stereo unspecified), the viability in assay [1] was 87.5%; in assay [3], 87.5% (inactive); in assay [4], 97.8% (inactive); in assay [5], 89.5% (inactive); in [11] it was 102% (inactive); in assay [12], 97.8% (inactive). The Her2 level in assay [2] is 104% (inactive). Further, the inhibition in assay [6] was -3.2% (inactive); in [7], 0.67% (inactive); in [13], 0.655% (inactive). Moreover, the growth inhibition was 2.67% (inactive) in assay [8] and -4.42% (inactive) in assay [9]. Further, the viability increase in assay [10] was -1.15% (inactive). The RAM network inhibition in assay [14] is 3.22% (inactive).

As for `COc1ccc(NC(=O)CC2Sc3ncnn3C2=O)cc1` (stereo unspecified), the viability is 109% in [1]; 109% (inactive) in assay [3]; 88.3% (inactive) in assay [4]; 111% (inactive) in [5]; 83.5% in [15] (setting [16]); 111% in assay [15] (setting [17]). The viability in assay [11] is 95.2% (inactive); in assay [12], 104% (inactive). In addition, in [2], the Her2 level is 80.5% (inactive). In assay [15] (H69AR cells + 2 uM doxorubicin), the differential viability (reversal) is 27% (inactive). In addition, the figures for the inhibition in assay [6], in assay [7] and in assay [13] were 0.77% (inactive), 4% (inactive) and 1.05% (inactive), respectively. In assay [9], the growth inhibition is 22.2% (inactive). Further, the viability increase in assay [10] was -3.8% (inactive). The RAM network inhibition in [14] was 6.37% (inactive).

For the compound `Cn1c(SCC(=O)c2cc3ccccc3o2)nnc1-c1ccccc1`, the viability in assay [1] was 96.5%; in assay [3] it was 96.5% (inactive); in assay [4], 105% (inactive); in [5], 84.3% (inactive); in assay [15] (setting [16]), 81.1%; in [15] (setting [17]), 84.3%. In addition, the viability in assay [11] is 97.9% (inactive); in assay [12], 96.8% (inactive). Moreover, the Her2 level in assay [2] was 97.5% (inactive). The differential viability (reversal) in [15] (H69AR cells + 2 uM doxorubicin) was 3.21% (inactive). The inhibition in assay [6] is -6% (inactive); in [7], 13.3% (inactive); in assay [13] it was 1.88% (inactive). The growth inhibition in assay [8] was 10.3% (inactive). Besides, the viability increase in [10] is -3.83% (inactive). The RAM network inhibition in [14] was 6.5% (inactive).

The record behind these values is PubChem BioAssay.
